IP6K1 inhibitor = blocks human inositol hexakisphosphate kinase 1; IP6K1 kinase, ADP-Glo luminescence, 2 h; active compounds read low; activity change, % (series mostly up to about 58 µM); AID 1645851; Q92551; 140,000 compounds, 0.81% hits; in the data active = activity change below about -25%; also: % is scaled to controls: 0 for no effect and ±100 for the full control effect
Target sequence (Q92551 whole entry, looked up): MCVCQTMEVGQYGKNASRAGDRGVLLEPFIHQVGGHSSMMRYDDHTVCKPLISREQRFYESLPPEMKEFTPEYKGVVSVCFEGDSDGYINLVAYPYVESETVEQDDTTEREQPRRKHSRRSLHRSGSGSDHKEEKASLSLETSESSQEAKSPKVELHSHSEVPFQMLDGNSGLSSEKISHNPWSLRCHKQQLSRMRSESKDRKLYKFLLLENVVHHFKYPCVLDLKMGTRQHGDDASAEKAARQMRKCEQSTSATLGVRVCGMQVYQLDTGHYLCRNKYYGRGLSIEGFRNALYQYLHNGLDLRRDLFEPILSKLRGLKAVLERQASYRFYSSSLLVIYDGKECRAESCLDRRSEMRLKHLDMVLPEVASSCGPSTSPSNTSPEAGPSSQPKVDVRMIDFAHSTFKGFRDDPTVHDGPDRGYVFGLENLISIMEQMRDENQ
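ADP-Glo luminescence measures ADP made by human IP6K1 during a 2 h RT reaction with ATP/IP6 (mix at 1.3 mM/130 uM); top library doses 57.5 and 19.1 uM final.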
KDM5B inhibitor = KDM5B demethylase inhibition. AID 1347165. Potency, µM (doses to about 57.7 µM), most hits filed as inhibitors. KDM5B demethylase, FDH-coupled NADH fluorescence (FDH is formaldehyde dehydrogenase). 220,000 compounds, 2.6% hits; also: potency is read from the fitted curve at half-maximal effect; 0% is about no effect; nearly all actives have a fitted effect of over 70% in size
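Inhibition is measured as reduced NADH fluorescence generation from FDH coupling to formaldehyde release. Truncated KDM5BΔAP at 200 nM final acts on H3K4me3 peptide (12.5 µM in substrate mix) in pH 7.5 HEPES buffer with Tween-20, 30 min, room temperature.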
IP6K1 inh cnf = confirmation of human IP6K1 inhibitors; shares compounds with IP6K1 inhibitor; recombinant IP6K1 kinase, ADP-Glo luminescence, 2 h; Potency, µM (doses to about 49 µM), for the others: top-dose activity change, negative = inhibition, usual class: inhibitors; 1,200 compounds, 13% hits; AID 1645852; also: potency is read from the fitted curve at half-maximal effect; % is scaled to controls: 0 for no effect and ±100 for the full control effect; nearly all actives have a fitted effect of over 65% in size
Starred values were filed as active, the others as inactive; i = inactive; ? = inconclusive; nt = no result shown. Compounds with a hit are over-represented: about 2.8% of the library has one in this group of screens. Unless noted, calls follow the shape of the dose curve; as a rule, active = well fitted inhibition curve with a large enough effect; inconclusive = small, poorly fitted or top-dose-only effect; inactive = no such curve, though single readings can be large or run the other way.

SMILES	IP6K1 inhibitor	KDM5B inhibitor	IP6K1 inh cnf
Oc1cccc(Nc2ncnc3sc4c(c23)CCCC4)c1	-28*	?	?
O=C(c1ccc2cc[nH]c2c1)N1CCN(C(=O)c2nnn3c2COC(c2ccc(Cl)cc2)C3)CC1 (configuration not stated)	-28*	?	-9%
CCc1ccc(S(=O)(=O)N2CCC(n3cnnc3-c3ccccc3)CC2)cc1	-2	nt	nt
COC(=O)[C@@H]1Cc2nc[nH]c2CN1Cc1ccc(C)cc1	2	?	nt
O=C(NCc1ccc(F)cc1F)c1ccc2nnc(C3CCOCC3)n2c1	-7	nt	nt
COc1ccccc1-c1ccc(C(=O)N2CCC(NC(=O)c3ccc(Cl)nc3)CC2)cc1	-11	nt	nt
Cc1cccc(C)c1Nc1c(-c2ccccc2Cl)nc2cnccn12	-7	?	nt
COc1ccc(CN(Cc2ccco2)c2cnc(S(C)(=O)=O)nc2C(=O)Nc2ccc(C)cc2C)cc1	-26*	i	-3%
CC(=O)NC1(C)CCN(Cc2ccc(-c3ccc(Oc4ccccc4)cc3)cc2)C1 (configuration not stated)	6	?	nt
COc1c(C)c(OCC(O)C(C)(C)O)cc2c1COC2=O (configuration not stated)	-7	nt	nt
CC(C)CCNC(=O)c1cccnc1N1CC2CC(C1)[C@H]1CCCC(=O)N1C2 (some centres not stated)	22	?	nt
O=C(O)c1ccnc(-c2ccnc(NCCCN3CCCC(O)C3)n2)c1 (configuration not stated)	2	?	nt
NC(=O)Cc1c[nH]c2ncc(-c3ccc(Cl)cc3)cc12	-43*	20µM*	?
COC(=O)[C@@H]1Cc2ncn(Cc3ccc(Cl)cc3)c2CN1C(=O)c1cccs1	6	?	nt
CC(C)C[C@H](C(=O)O)c1cc(-c2ccc(C(F)(F)F)cc2)cc(-c2ccc(C(F)(F)F)cc2)c1	-30*	nt	?
Cc1ncoc1C(=O)N1CCC(N2CCCC(C(=O)N3CCCC3)C2)CC1 (configuration not stated)	0	i	nt
Cc1nn(-c2ccccc2)c2c1C(C1CC1)N(C1CN(C(=O)c3ccc(F)cc3)C1)C2=O (configuration not stated)	13	nt	nt
Cc1ccc(CSc2nnc(COc3ccc(Cl)c(C)c3)n2C)cc1	nt	i	nt
COc1ccc(-c2cc3c(nc2-c2ccccc2)nc(C(=O)NCCN(C)C)n3C)cn1	3	i	nt
CN(Cc1ccccc1)C(=O)c1ccc(S(=O)(=O)Nc2ccccc2)cc1	nt	nt	-9%
Cc1ccc(C2Cn3nnc(C(=O)N4CCC(C(=O)NC5CCC(C)CC5)CC4)c3CO2)cc1 (configuration not stated)	-30*	i	-10%
Clc1cc2c(NC3CCCC3)nnc(-c3ccncc3)c2cc1Cl	-14	nt	nt
C1=C(c2nc(-c3cccc4[nH]ncc34)cc3c2ccn3Cc2cccnc2)CCOC1	-14	i	nt
COc1cccc(C(=O)N2CC(N3C(=O)c4c(c(C)nn4-c4ccccc4)C3C(C)C)C2)c1 (configuration not stated)	9	nt	nt
CCOCC1(C)COc2ccc(C(=O)Nc3cccc(Cl)c3)cc2N1 (configuration not stated)	13	?	nt
SMILES	IP6K1 inhibitor	KDM5B inhibitor	IP6K1 inh cnf
c1cc(-c2ccsc2)n2nc(C3CCC3)nc2n1	1	?	nt
Cc1cn(C)c(CC(=O)N2CCN(c3cccc(Cl)c3)CC2)c1C(=O)O	-26*	i	-25%
N#CCC(C1CCCC1)n1cc(-c2ncnc3[nH]ccc23)cn1 (configuration not stated)	-9	nt	-23%
O=C(NCc1ccncc1)c1ccc2nccn2c1	0	?	nt
O=C(NCc1cccc(Cl)c1)c1ccc2nnc(-c3cccc(C(F)(F)F)c3)n2c1	-3	nt	nt
COc1ccccc1N1CCN(C(=O)C(OC)c2ccccc2)CC1=O (configuration not stated)	-26*	i	-16%
O=C(CCc1c[nH]c2ccccc12)Nc1cccc(Cl)c1	nt	i	nt
COC(=O)c1cccnc1-n1c(=O)c2cccnc2n(CC(=O)Nc2ccccc2F)c1=O	-28*	?	16%
O=C(NCc1ccccc1)c1cc(-c2ccc(Cl)cc2Cl)c2nncn2n1	13	nt	nt
CCOc1ccc(-c2cc(C(=O)Oc3ccc(C#N)cc3)no2)cc1	-27*	?	?
C[S+](=O)([O-])c1ccc(-c2cc(C(=O)NC3CC3)nn3cccc23)cc1	-2	nt	nt
Cc1oncc1C(=O)Nc1ccc(C(F)(F)F)cc1	30	nt	2%
Cc1ccc2c(C(=O)Nc3ccc(N4CCOCC4)cc3)cc(NC(=O)C3CCC3)cc2n1	5	?	nt
COc1ccc(Cl)cc1C(=O)NCc1nnc2cc(-c3nc(C4CC4)no3)ccn12	6	?	nt
COc1ccc(-c2nc(C)nc3c2CCN(CCC(C)C)CC3)cc1	1	?	nt
COC(=O)N1CCn2ncc(C(=O)Nc3ccc(Cl)cc3Cl)c2C1	-5	i	nt
COc1ccc(/C(O)=C2\C(=O)C(=O)NC2c2ccc(Cl)cc2)cc1F (configuration not stated)	nt	i	nt
O=C(CCC[C@H]1NC[C@@H]2C[C@H]1CN(Cc1ccccc1)C2)NCCCN1CCCc2ccccc21	9	?	nt
Cc1ccc(-c2cc3c(=O)n(CCNC(=O)Cc4cccs4)ccn3n2)cc1C	-10	i	nt
Cc1nnc2ccc(N3CCC(NC(=O)c4ccc(C(F)(F)F)cc4)C3)nn12 (configuration not stated)	8	nt	nt
COc1cccc(-c2cc(-c3ccccc3OC)nc3c(C)noc23)c1	-23	?	nt
COc1ccc(-c2ccccc2C(=O)N2CCC(NC(=O)c3ccc(C(F)(F)F)cc3)CC2)nn1	-1	nt	nt
CCCC1(CO)CCCN(Cc2cc(-c3ccc(C)cc3)no2)C1 (configuration not stated)	0	?	nt
Cc1[nH]c(/C=C2\C(=O)Nc3ccc(F)cc32)c(C)c1C(=O)NC[C@H](O)CN1CCOCC1	-5	nt	36%
O=C(CCCc1nc2ccccc2s1)NC1CCCCCCC1	nt	i	nt
SMILES	IP6K1 inhibitor	KDM5B inhibitor	IP6K1 inh cnf
CC(=O)N1CCN(Cc2nc(-c3cccs3)oc2C)CC1	nt	i	nt
COc1ccc(-c2nc(C3CC(=O)N(c4ccc(F)cc4)C3)no2)c(OC)c1 (configuration not stated)	2	?	nt
CCCCCCCCn1cc(CN(CC)CC)c2cc(-c3cnc(N)nc3)ccc21	-35*	nt	?
CC(C)c1nc2c(c(-c3ccc(Cl)cc3)n1)CN(C(=O)C(C)(C)C)CC2	-2	nt	nt
O=C1CC(c2ccc(F)cc2)c2c(c3ccccc3[nH]c2=O)O1 (configuration not stated)	-28*	?	13%
Cc1nc(-c2ccc(C)c(S(=O)(=O)N3CCC(C(=O)Nc4ccc(Cl)cc4)CC3)c2)no1	-26*	i	4%
CCc1nnc(NC(=O)c2nc(S(=O)(=O)Cc3ccc(C)cc3)ncc2Cl)s1	-33*	?	-10%
COc1ccccc1-c1cccc(CN2CCCC(C(=O)N3CCCCC3)C2)c1 (configuration not stated)	-7	nt	nt
Cc1nn(-c2ccccc2)c2c1C(C)N(C1CCCN(C(=O)c3ccccc3F)C1)C2=O (configuration not stated)	5	nt	nt
CC(C)Cn1c(-c2cccc(Br)c2)nc2ccccc21	-33*	?	-23%
Cc1cccc(CN2CCNc3cc(-c4ccnc(C)c4)ncc3C2)c1	-29*	?	-17%
CC(C)CNc1ccc2c(n1)C(C)(C(=O)NC(C)C)CN(Cc1ccccc1)C2 (configuration not stated)	-1	i	nt
Cc1cn2nc(C(=O)NCc3ccccc3Cl)cc2c(N2CCCC2)n1	2	i	nt

Screening data as filed in PubChem BioAssay.
